38 compounds from PubChem BioAssay (EPA / NIEHS) can be followed below.

Several values for one entry are separate records, joined by “and”; a condition that tells them apart may be missing. Identical values can stand only once. The source holds several records for some structures; these can differ, active in one and inactive in another. Activity calls are given as the source filed them. How the source made its calls: active means hit-call score of the fitted dose curve at least 0.9, where 1 is the maximum; inactive means score below 0.9.

By AC50 is commonly meant the concentration giving half of the maximal activity seen.

Read-out in this assay: Glutathione S-Transferase (GSTA2), GSTA2 (gene 2939)
Description: LTEA_HepaRG_GSTA2: Life Technologies and Expression Analysis (LTEA) Assay for Glutathione S-Transferase (GSTA2) using HepaRG (AID 2283497). The note with it: mRNA level, 48 h; actives raise or lower the signal. The method, then: LTEA_HepaRG is a cell based, multiplexed-readout assay that uses HepaRG, a human liver cell line, with measurements taken at 48 hours after chemical dosing on a 96-well plate.LTEA_HepaRG_GSTA2 is one of 102 assay component(s) measured in the LTEA HepaRG cell culture assay. It is a marker of Oxidative Stress.Data from the assay component LTEA_HepaRG_GSTA2 was analyzed into 1 endpoint. This assay endpoint, LTEA_HepaRG_GSTA2, was analyzed with bidirectional fitting relative to DMSO as the negative control and baseline of activity. Using a type of inducible reporter, measures of mRNA induction for gain or loss-of-signal activity can be used to understand regulation of transcription factor activity. To generalize the intended target to other relatable targets, this assay endpoint is annotated to the transferase intended target family, where the subfamily is alkyl and aryl transferase.
A total of 1060 chemcials from the ToxCast library were tested in eight-point concentration-response experiments. Cell culture and cytotoxicity assays were conducted at Thermo Fisher Scientific's Custom Services facility (Madison, WI). A single lot of human HepaRG cells (Thermo Fisher Scientific, Frederick, MD) was used for the cell culture experiments. 96-well format collagen type I coated plates of human HepaRG cells were prepared using established methods. Briefly, cryopreserved HepaRG cells were thawed, plated at a density of approximately 100,000 cells/well in HepaRG Thaw, Plate, and General Purpose media (HPRG770, Thermo Fisher Scientific), and incubated for 48 hours. 0.5% DMSO was selected as vehicle control to balance the requisite need of DMSO in HepaRG cultures to maintain differentiation (for example, baseline metabolism, proportions of hepatocytes vs. cholangiocytes), while enabling further hepatic receptor pathway activation (for example, PXR and CAR) in response to chemical exposure. 48 hours after plating, the culture medium was replaced with HepaRG Serum-Free Incudtion Media. Cells were exposed to each test chemical in duplicate and maintained in CO2 incubators for another 48 hours. Chemical plates were thawed to room temperature and 200x concentrations of treatment groups were prepared. 8-point conentration-reponse curves were made with the highest exposure at 100 uM, followed by half-log dilutions, all in 0.5% DMSO. Each test plate contained variouse controls, induction positive controls (1mM phenobarbital), cytotoxicity positive controls ([…] aflatoxin B1), vehicle controls (0.5% DMSO), and total lysis controls (0.5% DMSO). Cell morphology images were taken using an Essen IncuCyte FLR automated microscope, with six 96-well plates imaged in about 24 minutes. Images were captured and exported and JPEG files. Spent culture media was transfered to black-well plates for the LDH assay, and remaining media was sorted at -80 C for later use. Cells were treated with RLT buffer and frozen until shipped for gene expression analysis. Total RNA was isolated from the cell suspension in 75 uL of Buffer RLT (Qiagen, Germantown, MD 20874) by Quintiles/Expression Analysis (Durham, NC) using a custom isolation procedure. Total RNA from each plate well was transferred to a preamplification plate. Fluidigm's 96.96 Dynamic ArrayTM (Fluidigm, Amsterdam, the Netherlands) technology was used for gene expression analyses by quantitative reverse transcription polymerase chain reaction (qRT-PCR, performed by Quintiles/Expression Analysis, Durham, NC)89. Standard TaqManTM Assays (Applied Biosystems/ThermoFisher Scientific, Foster City, CA) were used to assess the expression of 93 genes selected based on their selectivity and sensitivity to important hepatic receptors known to be modulated by environmental chemicals; importance in human hepatocyte functionality; and hepatotoxicity. […]
Regarding `COC(=O)C=C(C)OP(=O)(OC)OC`, the outcome was inactive.

As for `COC(=O)c1ccccc1C(=O)OC`, the call was inactive.

For the compound `CC(C)(C)c1ccc(CSc2cnn(C(C)(C)C)c(=O)c2Cl)cc1`, the half-maximal activity concentration (AC50) was 8.51 µM (active).

With `O=C(O)c1nc(Cl)ccc1Cl`, the outcome was inactive and the half-maximal activity concentration (AC50) was 50 µM (active).

For `CS/C(C)=N/OC(=O)N(C)SN(C)C(=O)O/N=C(\C)SC`, the outcome was inactive.

Regarding `N#Cc1cc(Br)c(O)c(Br)c1`, the AC50 was 22 µM (active).

For `CO/C=C(/C(=O)OC)c1ccccc1Oc1cc(Oc2ccccc2C#N)ncn1`, the AC50 was 81.5 µM (active) and 81 µM (active) and 78.7 µM (active).

On to `N#CC(CCc1ccc(Cl)cc1)(Cn1cncn1)c1ccccc1` (stereo not given), for which the AC50 was 68 µM (active).

Consider `COC(=O)C(C)Oc1ccc(Oc2ccc(Cl)cc2Cl)cc1` (stereo not given), for which the concentration at half-maximal activity (AC50) was 74.4 µM (active).

For `Fc1ccc(Oc2ccnc3cc(Cl)cc(Cl)c23)cc1`, the AC50 was 83.6 µM (active).

On to `COc1nc(NC(C)C)nc(NC(C)C)n1`, for which the result was inactive.

For `CCCN(CCC)c1c([N+](=O)[O-])cc(S(N)(=O)=O)cc1[N+](=O)[O-]`, the AC50 is 91 µM (active) and 68.4 µM (active) and 83.1 µM (active).

With `CCOP(=S)(OCC)SCn1c(=O)oc2cc(Cl)ccc21`, the result was inactive.

With `COP(N)(=O)SC` (stereo not given), the compound was called inactive.

Consider `CCc1nn(C)c(C(=O)NCc2ccc(C(C)(C)C)cc2)c1Cl`, for which the concentration at half-maximal activity (AC50) is 11.9 µM (active).

Consider `CCCC1COC(Cn2cncn2)(c2ccc(Cl)cc2Cl)O1` (stereo not given), for which the half-maximal activity concentration (AC50) was 37 µM (active).

On to `N#Cc1nn(-c2c(Cl)cc(C(F)(F)F)cc2Cl)c(N)c1S(=O)C(F)(F)F` (stereo not given), for which the AC50 is 32 µM (active).

In the case of `C#CCOS(=O)OC1CCCCC1Oc1ccc(C(C)(C)C)cc1` (stereo not given), the concentration at half-maximal activity (AC50) was 27.7 µM (active).

As to `C=CCC1=C(C)C(OC(=O)C2C(C=C(C)C)C2(C)C)CC1=O` (stereo not given), the result was inactive and the AC50 was 84.3 µM (active).

As to `COc1cnc(OC)n2nc(NS(=O)(=O)c3c(OCC(F)F)cccc3C(F)(F)F)nc12`, the compound was called inactive.

Take `OC(c1ccc(Cl)cc1)(c1cncnc1)c1ccccc1Cl` (stereo not given): the half-maximal activity concentration (AC50) is 74.8 µM (active).

Consider `COP(=S)(OC)Oc1nc(Cl)c(Cl)cc1Cl`, for which the compound was called inactive.

In the case of `CNC(=O)ON=CC(C)(C)SC`, the compound was classed as inactive.

As to `CCON=C(CC)C1=C(O)CC(c2c(C)cc(C)cc2C)CC1=O` (stereo not given), the result was inactive.

For the compound `CCCCOC(=O)c1ccccc1C(=O)OCCCC`, the compound was called inactive.

Take `CC(C)C1(C)N=C(c2nc3ccccc3cc2C(=O)O)NC1=O` (stereo not given): the outcome was inactive.

As to `CCOc1cc(Oc2ccc(C(F)(F)F)cc2Cl)ccc1[N+](=O)[O-]`, the AC50 was 39.9 µM (active).

On to `CCNc1nc(Cl)nc(NCC)n1`, for which the compound was called inactive.

Regarding `CC1COC(Cn2cncn2)(c2ccc(Oc3ccc(Cl)cc3)cc2Cl)O1` (stereo not given), the AC50 is 19.7 µM (active).

Consider `CCCCC(CC)COC(=O)c1ccccc1C(=O)OCC(CC)CCCC` (stereo not given), for which the compound was called inactive.

With `C=CCC1=C(C)[C@@H](OC(=O)[C@@H]2[C@@H](C=C(C)C)C2(C)C)CC1=O`, the result was inactive.

As to `Cc1c(F)c(F)c(COC(=O)C2C(/C=C(\Cl)C(F)(F)F)C2(C)C)c(F)c1F` (stereo not given), the compound was called inactive.

`COC(=O)N(OC)c1ccccc1COc1ccn(-c2ccc(Cl)cc2)n1`: the AC50 is 78.7 µM (active).

As to `Cc1ccc(-c2c(Cl)nc(C#N)n2S(=O)(=O)N(C)C)cc1`, the AC50 was 9.43 µM (active).

In the case of `CC(C)Oc1cc(-n2nc(C(C)(C)C)oc2=O)c(Cl)cc1Cl`, the concentration at half-maximal activity (AC50) was 80.8 µM (active).

`CCOC(=O)CC(SP(=S)(OC)OC)C(=O)OCC` (stereo not given): the compound was called inactive.

In the case of `Cc1cc(Cl)ccc1OCC(=O)O`, the compound was classed as inactive.

As to `CON(C)C(=O)Nc1ccc(Cl)c(Cl)c1`, the AC50 is 50 µM (active).
